# According to ChEMBL document CHEMBL3988442, “University of Dundee, Small-Polar-MMV Screening Library” (2021):
# The campaign covered roughly 69,000 compounds. About 1,000 (1.4%) showed an effect of 50% or more. The entries come from a sample that favours strong results as a whole.
# System: Leishmania donovani
# Experiment: Leishmania intramacrophage assay
# Type: functional, organism-based
# Set-up: scale not given: in the data most compounds retested in dose-response had high values
structure (smiles),measurement,setting,value
Cc1ccc(S(=O)(=O)N2CCc3nc(C4CCNCC4)ncc3C2)cc1.Cl,Percent Effect,"30 µM, 30.03 µM",-1.201%
Cl.O=S(=O)(c1ccc(Cl)cc1)N1CCc2nc(C3CCNCC3)ncc2C1,Percent Effect,"30.3 µM, […]",-22.35%
O=S(=O)(c1ccccc1Cl)N1CCc2nc(C3CCNCC3)ncc2C1,Percent Effect,"30 µM, 30.03 µM",50.23%
Cc1nc(C2CCCN2Cc2nc(C3CC3)no2)no1 (stereo unspecified),Percent Effect,30 µM,21.89%
CCCN(CCC)C(=O)c1cc(CN2CCC(O)CC2)on1,Percent Effect,"30.3 µM, […]",36.24%
CCn1ncc(Cn2cc(Cl)c(N)n2)c1C,Percent Effect,"30.3 µM, […]",-8.997%
Cc1nc(NCc2noc(C3CCCO3)n2)c2sccc2n1 (stereo unspecified),Percent Effect,"30.3 µM, […]",29.04%
COc1ccnc(CNc2nc(C)nc3ccsc23)c1,Percent Effect,"30.3 µM, […]",56.7%
COc1ccnc(CNc2nc(C)nc(C)c2C)c1,Percent Effect,"30.3 µM, […]",39.23%
CCc1csc(C2CCCN(C(=O)c3ccc4c(c3)OCO4)C2)n1 (stereo unspecified),Percent Effect,"30.3 µM, […]",-18.73%
Cc1ccc(S(=O)(=O)N2CC(C)Oc3ncccc32)c(F)c1 (stereo unspecified),Percent Effect,"30.3 µM, […]",21.87%
CC1CN(S(=O)(=O)c2ccc(F)cc2F)c2cccnc2O1 (stereo unspecified),Percent Effect,"30.3 µM, […]",30.4%
Cc1ccc(S(=O)(=O)N2CC(C)Oc3ncccc32)c(C)c1 (stereo unspecified),Percent Effect,"30.3 µM, […]",55.69%
CN(CC1(CO)CCC1)C(=O)c1cc(COc2ccccc2F)[nH]n1,Percent Effect,"30.3 µM, […]",-17.63%
COc1ccc2c(c1)CCCN(C(=O)NCC1CCCO1)C2 (stereo unspecified),Percent Effect,"30.3 µM, […]",6.687%
COc1ccc2c(c1)CCCN(CC(=O)NCC1CCCO1)C2 (stereo unspecified),Percent Effect,"30.3 µM, […]",55.19%
COc1ccc2c(c1)CN(CC(=O)NC1CCCC1)CC2,Percent Effect,"30.3 µM, […]",-7.68%
CC(=O)NC(C)C(=O)N(Cc1ccc(C)c(C)c1)C1CC1 (stereo unspecified),Percent Effect,"30.3 µM, […]",-3.591%
COc1ccccc1-c1ncc(CN2C[C@@H](N(C)C)[C@H](C(C)C)C2)s1,Percent Effect,"30.3 µM, […]",52.36%
COc1ccccc1-c1ncc(CN2C[C@H](O)[C@@H](N3CCCC3)C2)s1,Percent Effect,"30.3 µM, […]",4.457%
COc1ccccc1-c1ncc(CN2CCCC[C@H](N(C)C)C2)s1,Percent Effect,"30.3 µM, […]",36.23%
CNC(=O)CN1CC[C@H]2CN(C(=O)c3ccc(C)cc3)C[C@H]2C1.O=C(O)C(F)(F)F,Percent Effect,"30.3 µM, […]",2.501%
CCN1CCn2c(C)cnc2C12CCN(C(=O)N(C)C)CC2.O=C(O)C(F)(F)F.O=C(O)C(F)(F)F,Percent Effect,"30.3 µM, […]",6.426%
CC(C)c1cc(C(=O)N2CCOCC2CC(=O)c2ccco2)nn1C (stereo unspecified),Percent Effect,"30.3 µM, […]",-24.4%
Cc1nn(-c2ccccc2Cl)c(C)c1CCC(=O)O,Percent Effect,"30.3 µM, […]",-26.02%
NCC(c1ccc(Cl)cc1)N1CCc2sccc2C1 (stereo unspecified),Percent Effect,"30.3 µM, […]",40.17%
CC(C)c1ccc(C(CN)N2CCc3sccc3C2)cc1 (stereo unspecified),Percent Effect,"30.3 µM, […]",82.67%
NCC(c1ccccc1)N1CCc2sccc2C1 (stereo unspecified),Percent Effect,"30 µM, 30.03 µM",28.55%
O=C(NCCSC1CCCC1)c1ccc(F)cc1F,Percent Effect,"30.3 µM, […]",24.13%
COc1ccccc1N1CCN(C(=O)Cn2nc(C)c(Cl)c2C)CC1,Percent Effect,"30.3 µM, […]",31.83%
c1ccc2oc(CCCN3CCCC(Cn4cncn4)C3)nc2c1 (stereo unspecified),Percent Effect,30 µM,8.044%
Cc1cc(C(=O)N2C[C@H]3CC[C@@H]2CN(Cc2ccccn2)C3)nc(C)n1,Percent Effect,"30.3 µM, […]",16.91%
CC(=O)Nc1ccc(CNCC(O)c2ccc(Cl)cc2)cc1 (stereo unspecified),Percent Effect,"30.3 µM, […]",-0.7096%
CC(C)Nc1ncnc2c1CCN(c1cc(C(F)(F)F)ncn1)CC2,Percent Effect,"30.3 µM, […]",9.513%
CCOc1ccccc1CNC(=O)N(CC)C(C)c1cccnc1 (stereo unspecified),Percent Effect,"30.3 µM, […]",14.76%
CCN(C(=O)NCc1ccc(C)cc1OC)C(C)c1cccnc1 (stereo unspecified),Percent Effect,"30.3 µM, […]",51.84%
CCN(C(=O)NCc1ccccc1OC(F)F)C(C)c1cccnc1 (stereo unspecified),Percent Effect,"30.3 µM, […]",43.41%
Cc1ccc2c(n1)N(CC1CC1)CCN(Cc1cnn(C)c1)C2,Percent Effect,"30.3 µM, […]",26.83%
Cc1ccc2c(n1)N(Cc1cccnc1)CCN(C(=O)C1CC=CC1)C2,Percent Effect,"30.3 µM, […]",-19.75%
Cc1ccc2c(n1)N(Cc1cccnc1)CCN(Cc1cnn(C)c1)C2,Percent Effect,"30.3 µM, […]",76.22%
Cc1nn(C)c(Cl)c1C1CCCN1C(=O)c1nccnc1N (stereo unspecified),Percent Effect,"30 µM, 30.03 µM",1.892%
CC(NC(=O)NCCCn1cncn1)c1ccccc1Cl (stereo unspecified),Percent Effect,"30 µM, 30.03 µM",-19.77%
O=C(O)Cc1cnc(-c2c(Cl)cccc2Cl)s1,Percent Effect,"30.3 µM, […]",39.96%
Cc1noc([C@H]2C[C@H]3OCC[C@H]3N(Cc3ccc(F)cc3)C2)n1.O=C(O)C(F)(F)F,Percent Effect,"30.3 µM, […]",51.58%
Cc1noc([C@H]2C[C@H]3OCC[C@H]3N(Cc3ccc4c(c3)OCO4)C2)n1.O=C(O)C(F)(F)F,Percent Effect,"30 µM, 30.03 µM",25.3%
CCc1ccc(CN2C[C@@H](c3nc(C)no3)C[C@H]3OCC[C@H]32)o1.O=C(O)C(F)(F)F,Percent Effect,"30.3 µM, […]",-6.961%
Cc1cccnc1NC(=O)c1ccc(F)c(S(=O)(=O)NC2CC2)c1,Percent Effect,"30.3 µM, […]",2.163%
CC(=O)Nc1ncc(S(=O)(=O)Nc2cccc(O)c2)s1,Percent Effect,"30.3 µM, […]",53.03%
CC(=O)Nc1ncc(S(=O)(=O)Nc2cccc(C)c2)s1,Percent Effect,"30.3 µM, […]",11.84%
CC(=O)Nc1ncc(S(=O)(=O)Nc2cccc(F)c2)s1,Percent Effect,"30.3 µM, […]",-21.07%
Cc1cnc(N2CC[C@@H]3O[C@@H](COCC(=O)N(C)C)CC[C@@H]32)nc1.O=C(O)C(F)(F)F,Percent Effect,"30.3 µM, […]",58.41%
Cc1cnc(N2CC[C@@H]3OC(COCC(=O)N(C)C)CC[C@@H]32)nc1.O=C(O)C(F)(F)F (stereo partly specified),Percent Effect,"30.3 µM, […]",4.675%
CN(C)C(=O)COC[C@@H]1CC[C@H]2[C@H](CCN2c2ncccn2)O1.O=C(O)C(F)(F)F,Percent Effect,"30.3 µM, […]",37.88%
Cc1c(-c2c(-c3ccccc3)ncn2[C@H](CO)C(=O)O)cnn1C,Percent Effect,"30.3 µM, […]",25.35%
COc1ccc(CC(=O)N2CCC[C@@H](N)[C@@H]2c2ccccc2F)cc1.Cl,Percent Effect,"30.3 µM, […]",50.59%
CC(=O)c1cccc(OCCCC(=O)N(C)Cc2cnn(C)c2)c1,Percent Effect,"30.3 µM, […]",-2.967%
CCc1nncn1CCNC(=O)Nc1ccc(OC)c(C)c1,Percent Effect,"30.3 µM, […]",5.132%
CN(C)CC1(O)CCCN(c2nc(-c3ccccc3)no2)CC1 (stereo unspecified),Percent Effect,"30.3 µM, […]",31.64%
O=C1CCCN1CCCN1CCCCC1Cn1cncn1 (stereo unspecified),Percent Effect,"30.3 µM, […]",26.96%
Cc1nnc([C@@]23CCO[C@@H]2CCN(S(=O)(=O)c2cccnc2)C3)o1,Percent Effect,"30.3 µM, […]",17.24%
O=C(c1ccc(O)c(Cl)c1)N1C[C@@H](CN2CCCCCC2)[C@@H](CO)C1,Percent Effect,"30.3 µM, […]",-29.45%
O=C(O)C(F)(F)F.O=C(O)C(F)(F)F.O=C(c1cccnc1)N1CCC[C@]2(C[C@H](Oc3ncccc3F)CO2)C1,Percent Effect,"30.3 µM, […]",55.01%
O=C(CCc1ccco1)NS(=O)(=O)N1CCOc2ccccc21,Percent Effect,"30.3 µM, […]",39.68%
Cc1ccc(O)c(CNC2CCc3nc(C(C)C)nn3C2)n1 (stereo unspecified),Percent Effect,"30 µM, 30.03 µM",0.7212%
CNC(=O)C1Cc2ccccc2CN1CCC#N (stereo unspecified),Percent Effect,"30.3 µM, […]",1.919%
CCn1c(N)nc2cc(C(=O)NCCc3ccncc3)cnc21,Percent Effect,"30.3 µM, […]",62.87%
